# According to paper PMC7862700, “An all-to-all approach to the identification of sequence-specific readers for epigenetic DNA modifications on cytosine”:
# How the values were obtained:
# Experiment in all cases: DAPPL (digital affinity profiling via proximity ligation, sequencing); 10 mM Tris-HCl pH 7.5, 50 mM NaCl, 1 mM DTT, 4% glycerol, room temperature, 30 min; GST-TFs on glutathione beads, 16-mer random dsDNA library, 0.1% formaldehyde crosslink after washing; high values mean tight binding
# FLI1 = target: T1, FLI1 (Homo sapiens, UniProt Q01543 1-452); conditions: protein: recombinant; tags: N-terminal GST; dsDNA, one strand shown
# T1 sequence: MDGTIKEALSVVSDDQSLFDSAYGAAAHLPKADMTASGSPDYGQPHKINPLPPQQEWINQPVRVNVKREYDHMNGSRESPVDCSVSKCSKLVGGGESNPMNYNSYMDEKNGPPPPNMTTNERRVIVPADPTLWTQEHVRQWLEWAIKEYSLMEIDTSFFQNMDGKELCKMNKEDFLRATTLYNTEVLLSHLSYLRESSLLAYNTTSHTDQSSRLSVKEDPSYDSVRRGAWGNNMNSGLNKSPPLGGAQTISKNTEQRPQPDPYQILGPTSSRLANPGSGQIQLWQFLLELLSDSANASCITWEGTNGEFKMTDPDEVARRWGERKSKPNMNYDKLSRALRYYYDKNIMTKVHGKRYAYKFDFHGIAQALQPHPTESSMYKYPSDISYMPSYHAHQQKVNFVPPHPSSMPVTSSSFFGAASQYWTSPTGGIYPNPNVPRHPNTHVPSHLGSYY
# Method in brief: (§1)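 Beads coated with glutathione captured GST-fused human transcription factors that had been expressed in yeast, and the factors were then given DNA barcodes and pooled with a tag-only sample. The pools were incubated with 200 nmole of a random double-stranded 16-mer DNA library in Tris/NaCl/DTT/glycerol buffer for 30 min at room temperature, washed, crosslinked with 0.1% formaldehyde and proximity-ligated with BsaI/T4 ligase at 37 °C for 1 h. PCR amplification and Illumina NextSeq500 sequencing came last. Binding signal is each hexamer's read frequency for a factor divided by its frequency for the tag-only sample.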
# ELK1 = target: T2, ELK1 (Homo sapiens, UniProt P19419 1-428); conditions: protein: recombinant; tags: N-terminal GST; dsDNA, one strand shown
# T2 sequence: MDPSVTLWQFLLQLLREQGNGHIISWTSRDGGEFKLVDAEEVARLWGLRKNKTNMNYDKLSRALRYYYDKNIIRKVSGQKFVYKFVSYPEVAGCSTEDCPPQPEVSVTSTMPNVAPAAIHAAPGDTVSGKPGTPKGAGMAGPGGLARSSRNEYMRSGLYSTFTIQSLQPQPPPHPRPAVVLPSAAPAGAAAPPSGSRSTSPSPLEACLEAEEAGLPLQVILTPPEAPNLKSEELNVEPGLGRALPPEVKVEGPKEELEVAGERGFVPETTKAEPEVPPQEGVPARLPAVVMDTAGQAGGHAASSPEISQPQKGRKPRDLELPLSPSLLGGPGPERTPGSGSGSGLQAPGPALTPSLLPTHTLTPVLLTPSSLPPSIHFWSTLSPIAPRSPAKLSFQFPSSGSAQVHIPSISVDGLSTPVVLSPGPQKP
# Method in brief: as §1
# GABPA = target: T3, GABPA (Homo sapiens, UniProt Q06546 1-454); conditions: protein: recombinant; tags: N-terminal GST; dsDNA, one strand shown
# T3 sequence: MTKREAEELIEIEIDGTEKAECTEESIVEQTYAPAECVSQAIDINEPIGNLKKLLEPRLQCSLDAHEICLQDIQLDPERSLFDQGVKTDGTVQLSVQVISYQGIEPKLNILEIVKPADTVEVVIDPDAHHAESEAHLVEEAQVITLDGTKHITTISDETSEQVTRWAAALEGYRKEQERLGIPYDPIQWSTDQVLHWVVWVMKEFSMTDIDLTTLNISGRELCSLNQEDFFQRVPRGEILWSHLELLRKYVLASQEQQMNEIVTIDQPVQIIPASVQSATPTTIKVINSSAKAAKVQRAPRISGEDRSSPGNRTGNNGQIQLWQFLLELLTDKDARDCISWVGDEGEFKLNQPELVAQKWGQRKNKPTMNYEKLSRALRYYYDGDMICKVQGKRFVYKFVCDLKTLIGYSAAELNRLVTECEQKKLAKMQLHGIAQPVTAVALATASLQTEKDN
# Method in brief: as §1
# ERG = target: T4, ERG (Homo sapiens, UniProt P11308 1-479); conditions: protein: recombinant; tags: N-terminal GST; dsDNA, one strand shown
# T4 sequence: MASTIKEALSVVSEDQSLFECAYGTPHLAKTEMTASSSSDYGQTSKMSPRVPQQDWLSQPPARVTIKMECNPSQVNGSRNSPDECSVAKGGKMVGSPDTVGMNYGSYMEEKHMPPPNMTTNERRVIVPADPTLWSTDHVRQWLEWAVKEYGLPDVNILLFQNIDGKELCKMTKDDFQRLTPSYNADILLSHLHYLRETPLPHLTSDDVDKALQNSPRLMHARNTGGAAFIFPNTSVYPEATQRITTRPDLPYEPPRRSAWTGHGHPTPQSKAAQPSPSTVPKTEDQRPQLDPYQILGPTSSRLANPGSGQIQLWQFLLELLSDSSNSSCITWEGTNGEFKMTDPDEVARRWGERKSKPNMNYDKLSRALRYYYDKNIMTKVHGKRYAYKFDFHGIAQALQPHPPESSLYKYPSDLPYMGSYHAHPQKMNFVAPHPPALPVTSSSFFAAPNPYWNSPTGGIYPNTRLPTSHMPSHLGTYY
# Method in brief: as §1
# ELF1 = ELF1 (Homo sapiens, UniProt P32519 1-619); conditions: protein: recombinant; tags: N-terminal GST; dsDNA, one strand shown
# ELF1, sequence (P32519 whole entry): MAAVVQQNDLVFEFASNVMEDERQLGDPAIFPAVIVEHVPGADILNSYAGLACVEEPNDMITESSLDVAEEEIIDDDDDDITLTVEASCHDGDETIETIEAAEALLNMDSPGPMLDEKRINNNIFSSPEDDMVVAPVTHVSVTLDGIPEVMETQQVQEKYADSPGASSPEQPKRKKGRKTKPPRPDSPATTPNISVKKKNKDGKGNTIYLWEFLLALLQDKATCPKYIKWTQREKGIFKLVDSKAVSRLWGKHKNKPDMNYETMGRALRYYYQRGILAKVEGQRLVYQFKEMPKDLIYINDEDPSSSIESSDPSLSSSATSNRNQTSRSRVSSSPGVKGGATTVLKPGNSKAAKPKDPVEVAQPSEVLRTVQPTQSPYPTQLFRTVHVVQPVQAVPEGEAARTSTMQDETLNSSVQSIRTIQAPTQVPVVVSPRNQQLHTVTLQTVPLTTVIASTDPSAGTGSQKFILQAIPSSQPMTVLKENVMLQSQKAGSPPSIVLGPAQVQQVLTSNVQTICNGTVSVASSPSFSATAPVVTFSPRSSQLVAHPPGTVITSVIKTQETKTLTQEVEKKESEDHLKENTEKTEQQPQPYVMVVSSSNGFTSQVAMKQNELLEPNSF
# Method in brief: as §1
# EHF = target: T5, EHF (Homo sapiens, UniProt Q9NZC4 1-300); conditions: protein: recombinant; tags: N-terminal GST; dsDNA, one strand shown
# T5 sequence: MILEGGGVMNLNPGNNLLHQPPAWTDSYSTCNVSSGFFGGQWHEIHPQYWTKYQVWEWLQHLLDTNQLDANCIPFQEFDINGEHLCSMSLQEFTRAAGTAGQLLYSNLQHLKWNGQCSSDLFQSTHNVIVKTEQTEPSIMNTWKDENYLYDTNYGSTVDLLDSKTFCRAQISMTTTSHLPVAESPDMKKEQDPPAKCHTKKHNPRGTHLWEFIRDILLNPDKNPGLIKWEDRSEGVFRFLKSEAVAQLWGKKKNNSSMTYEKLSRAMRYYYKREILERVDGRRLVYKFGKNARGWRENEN
# Method in brief: as §1
# SPI1 = SPI1 (Homo sapiens, UniProt P17947 1-270); conditions: protein: recombinant; tags: N-terminal GST; dsDNA, one strand shown
# Method in brief: as §1
# SPIB = SPIB (Homo sapiens, UniProt Q01892 1-262); conditions: protein: recombinant; tags: N-terminal GST; dsDNA, one strand shown
# SPIB, sequence (Q01892 whole entry): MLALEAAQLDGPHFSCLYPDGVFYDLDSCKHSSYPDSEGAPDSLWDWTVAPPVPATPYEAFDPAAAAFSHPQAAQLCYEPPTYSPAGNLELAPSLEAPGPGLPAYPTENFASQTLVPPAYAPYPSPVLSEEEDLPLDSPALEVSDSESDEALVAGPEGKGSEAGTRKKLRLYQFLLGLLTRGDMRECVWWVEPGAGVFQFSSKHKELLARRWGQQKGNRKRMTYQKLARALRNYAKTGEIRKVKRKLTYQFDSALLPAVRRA
# Method in brief: as §1
# ELK3 = target: T6, ELK3 (Homo sapiens, UniProt P41970 1-407); conditions: protein: recombinant; tags: N-terminal GST; dsDNA, one strand shown
# T6 sequence: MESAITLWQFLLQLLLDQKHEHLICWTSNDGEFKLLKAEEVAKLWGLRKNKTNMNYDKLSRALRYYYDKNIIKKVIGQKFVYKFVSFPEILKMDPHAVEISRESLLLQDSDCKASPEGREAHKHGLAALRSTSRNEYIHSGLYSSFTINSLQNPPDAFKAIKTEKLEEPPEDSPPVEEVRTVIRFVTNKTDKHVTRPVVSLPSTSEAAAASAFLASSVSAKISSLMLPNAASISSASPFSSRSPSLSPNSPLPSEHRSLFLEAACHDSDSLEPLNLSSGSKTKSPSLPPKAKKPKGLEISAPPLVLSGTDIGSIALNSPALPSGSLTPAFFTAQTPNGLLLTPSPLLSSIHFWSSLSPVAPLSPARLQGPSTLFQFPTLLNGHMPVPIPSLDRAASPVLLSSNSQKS
# Method in brief: as §1
# FEV = target: T7, FEV (Homo sapiens, UniProt Q99581 1-238); conditions: protein: recombinant; tags: N-terminal GST; dsDNA, one strand shown
# T7 sequence: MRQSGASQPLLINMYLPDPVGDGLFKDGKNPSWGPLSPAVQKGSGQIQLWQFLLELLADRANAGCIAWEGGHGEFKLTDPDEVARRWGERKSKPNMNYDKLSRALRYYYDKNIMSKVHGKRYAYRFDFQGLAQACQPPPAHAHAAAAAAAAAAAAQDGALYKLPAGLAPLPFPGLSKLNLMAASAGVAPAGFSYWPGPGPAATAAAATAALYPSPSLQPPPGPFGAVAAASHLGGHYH
# Method in brief: as §1
# ETV5 = ETV5 (Homo sapiens, UniProt P41161 1-510); conditions: protein: recombinant; tags: N-terminal GST; dsDNA, one strand shown
# ETV5, sequence (P41161 whole entry): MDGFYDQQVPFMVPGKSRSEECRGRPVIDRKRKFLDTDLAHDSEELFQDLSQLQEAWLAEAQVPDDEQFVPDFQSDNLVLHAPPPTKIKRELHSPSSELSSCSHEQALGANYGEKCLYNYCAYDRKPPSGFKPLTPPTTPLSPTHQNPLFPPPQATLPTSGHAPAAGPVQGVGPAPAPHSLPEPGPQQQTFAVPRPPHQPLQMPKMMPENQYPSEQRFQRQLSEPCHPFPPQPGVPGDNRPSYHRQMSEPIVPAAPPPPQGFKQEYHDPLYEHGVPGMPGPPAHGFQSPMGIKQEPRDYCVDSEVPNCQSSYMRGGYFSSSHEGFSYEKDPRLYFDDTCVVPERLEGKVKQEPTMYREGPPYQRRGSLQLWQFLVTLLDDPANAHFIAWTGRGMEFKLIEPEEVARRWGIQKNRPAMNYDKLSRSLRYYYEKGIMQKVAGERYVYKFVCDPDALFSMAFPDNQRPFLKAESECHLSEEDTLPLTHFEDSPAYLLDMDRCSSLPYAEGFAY
# Method in brief: as §1
# HSF1 = HSF1 (Homo sapiens, UniProt Q00613 1-529); conditions: protein: recombinant; tags: N-terminal GST; chain copies: 3; dsDNA, one strand shown
# HSF1, sequence (Q00613 whole entry): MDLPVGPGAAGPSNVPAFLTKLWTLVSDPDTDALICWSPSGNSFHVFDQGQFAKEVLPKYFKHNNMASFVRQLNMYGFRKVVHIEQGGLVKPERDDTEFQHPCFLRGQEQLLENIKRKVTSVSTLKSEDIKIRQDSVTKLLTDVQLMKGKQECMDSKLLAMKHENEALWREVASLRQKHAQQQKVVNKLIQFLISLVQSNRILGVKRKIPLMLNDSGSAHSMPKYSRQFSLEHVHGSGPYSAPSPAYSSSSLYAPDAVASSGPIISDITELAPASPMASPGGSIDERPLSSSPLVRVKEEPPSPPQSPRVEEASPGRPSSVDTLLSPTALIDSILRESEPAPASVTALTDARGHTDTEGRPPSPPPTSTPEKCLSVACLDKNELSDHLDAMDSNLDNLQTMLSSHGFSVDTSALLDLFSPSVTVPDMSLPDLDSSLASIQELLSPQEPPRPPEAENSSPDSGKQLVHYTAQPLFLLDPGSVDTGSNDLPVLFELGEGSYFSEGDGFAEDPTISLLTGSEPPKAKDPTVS
# Method in brief: as §1
# SPIC = target: T8, SPIC (Homo sapiens, UniProt Q8N5J4 1-248); conditions: protein: recombinant; tags: N-terminal GST; dsDNA, one strand shown
# T8 sequence: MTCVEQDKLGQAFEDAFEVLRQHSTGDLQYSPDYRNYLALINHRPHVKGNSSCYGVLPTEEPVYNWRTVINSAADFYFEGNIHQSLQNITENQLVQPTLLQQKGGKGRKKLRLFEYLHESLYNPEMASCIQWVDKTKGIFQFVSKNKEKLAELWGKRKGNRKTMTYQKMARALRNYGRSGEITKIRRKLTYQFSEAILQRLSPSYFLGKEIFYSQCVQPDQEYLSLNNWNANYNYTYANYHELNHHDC
# Method in brief: as §1
# ELF4 = ELF4 (Homo sapiens, UniProt Q99607 1-663); conditions: protein: recombinant; tags: N-terminal GST; dsDNA, one strand shown
# ELF4, sequence (Q99607 whole entry): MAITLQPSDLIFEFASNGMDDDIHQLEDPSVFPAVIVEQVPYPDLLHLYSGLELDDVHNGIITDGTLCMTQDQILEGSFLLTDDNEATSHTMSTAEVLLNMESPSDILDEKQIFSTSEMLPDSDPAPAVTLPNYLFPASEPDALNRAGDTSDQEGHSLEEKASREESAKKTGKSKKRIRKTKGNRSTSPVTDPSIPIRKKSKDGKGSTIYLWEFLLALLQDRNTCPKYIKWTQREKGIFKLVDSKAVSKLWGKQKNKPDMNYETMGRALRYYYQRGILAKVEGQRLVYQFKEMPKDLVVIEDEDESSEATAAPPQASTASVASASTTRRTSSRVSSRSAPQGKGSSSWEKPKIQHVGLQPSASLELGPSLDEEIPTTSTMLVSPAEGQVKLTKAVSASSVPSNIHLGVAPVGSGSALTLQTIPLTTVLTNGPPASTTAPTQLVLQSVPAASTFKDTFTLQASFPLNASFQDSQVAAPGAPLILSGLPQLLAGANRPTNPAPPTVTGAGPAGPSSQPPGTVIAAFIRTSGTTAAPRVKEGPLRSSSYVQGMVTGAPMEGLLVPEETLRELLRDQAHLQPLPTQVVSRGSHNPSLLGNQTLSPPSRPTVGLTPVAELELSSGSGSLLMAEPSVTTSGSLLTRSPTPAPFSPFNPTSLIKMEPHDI
# Method in brief: as §1
# ELK4 = target: T9, ELK4 (Homo sapiens, UniProt P28324-2 1-405); conditions: protein: recombinant; tags: N-terminal GST; dsDNA, one strand shown
# T9 sequence: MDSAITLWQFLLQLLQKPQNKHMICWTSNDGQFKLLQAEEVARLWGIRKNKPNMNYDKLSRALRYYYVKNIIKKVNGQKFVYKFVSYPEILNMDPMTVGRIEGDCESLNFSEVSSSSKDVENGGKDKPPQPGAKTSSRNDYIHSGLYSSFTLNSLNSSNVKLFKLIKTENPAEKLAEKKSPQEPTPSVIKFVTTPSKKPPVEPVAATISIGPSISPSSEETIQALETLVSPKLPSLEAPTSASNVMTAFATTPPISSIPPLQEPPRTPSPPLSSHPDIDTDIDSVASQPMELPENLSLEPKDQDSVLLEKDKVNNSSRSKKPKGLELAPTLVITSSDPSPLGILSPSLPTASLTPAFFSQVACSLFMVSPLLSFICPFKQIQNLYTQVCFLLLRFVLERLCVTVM
# Method in brief: as §1
# ETV2 = target: T10, ETV2 (Homo sapiens, UniProt O00321 1-342); conditions: protein: recombinant; tags: N-terminal GST; dsDNA, one strand shown
# T10 sequence: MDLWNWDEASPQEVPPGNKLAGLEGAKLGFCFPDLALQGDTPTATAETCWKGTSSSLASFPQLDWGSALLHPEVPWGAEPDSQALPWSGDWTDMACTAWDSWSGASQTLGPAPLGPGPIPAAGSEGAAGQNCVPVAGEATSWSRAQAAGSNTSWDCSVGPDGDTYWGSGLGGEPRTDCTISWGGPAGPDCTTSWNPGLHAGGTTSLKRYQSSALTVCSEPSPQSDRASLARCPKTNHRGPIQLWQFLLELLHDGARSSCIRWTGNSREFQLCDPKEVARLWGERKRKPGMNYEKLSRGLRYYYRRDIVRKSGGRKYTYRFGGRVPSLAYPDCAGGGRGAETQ
# Method in brief: as §1
# ELF3 = target: T11, ELF3 (Homo sapiens, UniProt P78545 1-371); conditions: protein: recombinant; tags: N-terminal GST; dsDNA, one strand shown
# T11 sequence: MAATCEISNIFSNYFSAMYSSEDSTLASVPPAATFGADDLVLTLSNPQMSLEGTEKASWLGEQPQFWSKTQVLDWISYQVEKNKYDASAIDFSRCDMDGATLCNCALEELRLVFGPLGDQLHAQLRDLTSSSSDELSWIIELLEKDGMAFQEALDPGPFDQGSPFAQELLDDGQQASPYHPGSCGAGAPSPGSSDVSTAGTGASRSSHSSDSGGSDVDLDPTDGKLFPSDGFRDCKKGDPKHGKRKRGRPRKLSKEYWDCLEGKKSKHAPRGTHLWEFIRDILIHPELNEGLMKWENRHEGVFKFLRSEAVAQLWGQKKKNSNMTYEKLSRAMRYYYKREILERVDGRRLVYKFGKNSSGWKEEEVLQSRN
# Method in brief: as §1
# CRX = CRX (Homo sapiens, UniProt O43186 1-299); conditions: protein: recombinant; tags: N-terminal GST; dsDNA, one strand shown
# CRX, sequence (O43186 whole entry): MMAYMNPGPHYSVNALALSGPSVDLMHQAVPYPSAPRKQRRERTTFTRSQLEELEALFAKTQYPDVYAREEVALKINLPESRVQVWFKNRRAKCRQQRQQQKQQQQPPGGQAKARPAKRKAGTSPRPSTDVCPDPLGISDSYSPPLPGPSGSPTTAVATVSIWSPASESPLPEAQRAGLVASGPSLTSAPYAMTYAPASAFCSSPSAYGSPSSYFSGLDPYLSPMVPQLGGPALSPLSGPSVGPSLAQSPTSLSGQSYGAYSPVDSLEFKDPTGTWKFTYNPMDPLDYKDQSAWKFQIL
# Method in brief: as §1
# ETV1 = ETV1 (Homo sapiens, UniProt P50549 1-477); conditions: protein: recombinant; tags: N-terminal GST; dsDNA, one strand shown
# ETV1, sequence (P50549 whole entry): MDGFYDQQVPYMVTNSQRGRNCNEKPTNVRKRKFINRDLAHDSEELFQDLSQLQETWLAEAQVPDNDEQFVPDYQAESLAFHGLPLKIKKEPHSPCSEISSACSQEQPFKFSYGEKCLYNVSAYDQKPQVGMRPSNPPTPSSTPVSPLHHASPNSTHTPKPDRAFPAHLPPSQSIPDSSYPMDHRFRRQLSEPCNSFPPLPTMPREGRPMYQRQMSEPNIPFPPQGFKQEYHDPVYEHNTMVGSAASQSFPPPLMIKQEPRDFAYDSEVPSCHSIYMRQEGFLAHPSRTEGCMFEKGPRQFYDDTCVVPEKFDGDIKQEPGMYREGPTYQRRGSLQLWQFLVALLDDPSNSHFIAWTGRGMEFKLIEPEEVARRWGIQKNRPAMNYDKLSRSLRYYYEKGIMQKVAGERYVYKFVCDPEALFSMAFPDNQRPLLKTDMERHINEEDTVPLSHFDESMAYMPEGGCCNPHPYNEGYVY
# Method in brief: as §1
sequence,measurement,setting,value
TCGACA,binding signal,FLI1,"1.38 fold enrichment (6-mer frequency, TF over GST control)"
same,binding signal,ELK1,"1.27 fold enrichment (6-mer frequency, TF over GST control)"
same,binding signal,GABPA,"1.43 fold enrichment (6-mer frequency, TF over GST control)"
same,binding signal,ERG,"1.35 fold enrichment (6-mer frequency, TF over GST control)"
same,binding signal,ELF1,"1.38 fold enrichment (6-mer frequency, TF over GST control)"
same,binding signal,EHF,"1.21 fold enrichment (6-mer frequency, TF over GST control)"
same,binding signal,SPI1,"1.28 fold enrichment (6-mer frequency, TF over GST control)"
same,binding signal,SPIB,"1.25 fold enrichment (6-mer frequency, TF over GST control)"
same,binding signal,ELK3,"1.35 fold enrichment (6-mer frequency, TF over GST control)"
same,binding signal,FEV,"1.3 fold enrichment (6-mer frequency, TF over GST control)"
same,binding signal,ETV5,"1.32 fold enrichment (6-mer frequency, TF over GST control)"
same,binding signal,HSF1,"1.38 fold enrichment (6-mer frequency, TF over GST control)"
same,binding signal,SPIC,"1.28 fold enrichment (6-mer frequency, TF over GST control)"
same,binding signal,ELF4,"1.43 fold enrichment (6-mer frequency, TF over GST control)"
same,binding signal,ELK4,"1.42 fold enrichment (6-mer frequency, TF over GST control)"
same,binding signal,ETV2,"1.19 fold enrichment (6-mer frequency, TF over GST control)"
same,binding signal,ELF3,"1.23 fold enrichment (6-mer frequency, TF over GST control)"
same,binding signal,CRX,"1.19 fold enrichment (6-mer frequency, TF over GST control)"
same,binding signal,ETV1,"1.4 fold enrichment (6-mer frequency, TF over GST control)"
